Assay outcomes from PubChem.
Compounds with a hit are over-represented: about 0.9% of the library has one in this group of screens.
PPARg SRC-3 ag = PPARgamma-driven SRC-3 recruitment agonism | activation, % at 8 µM | AID 731 | P37231 | hit rate 0.26% among 200,000 | biochemical PPARgamma/SRC-3 coactivator recruitment assay; in the data active = activation above about 23%;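 note: 0% = DMSO and 100% = reference agonist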
Target sequence (P37231 whole entry, looked up): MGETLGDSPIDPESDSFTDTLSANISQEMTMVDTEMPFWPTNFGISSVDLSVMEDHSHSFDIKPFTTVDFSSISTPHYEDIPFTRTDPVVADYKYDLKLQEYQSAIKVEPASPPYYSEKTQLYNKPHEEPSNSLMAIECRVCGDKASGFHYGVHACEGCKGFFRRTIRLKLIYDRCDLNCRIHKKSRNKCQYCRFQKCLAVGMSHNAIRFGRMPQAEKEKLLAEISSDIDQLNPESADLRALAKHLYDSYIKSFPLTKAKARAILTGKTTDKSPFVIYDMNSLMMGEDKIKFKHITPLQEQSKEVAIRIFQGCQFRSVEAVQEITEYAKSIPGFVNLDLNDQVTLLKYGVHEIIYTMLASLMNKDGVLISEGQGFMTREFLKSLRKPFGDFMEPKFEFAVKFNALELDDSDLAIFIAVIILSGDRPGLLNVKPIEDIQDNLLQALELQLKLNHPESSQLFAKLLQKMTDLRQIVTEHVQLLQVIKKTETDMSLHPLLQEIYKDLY
PPARg SRC2 recr = PPARgamma-driven SRC-2 recruitment agonism | PPARgamma LBD-SRC-2 recruitment, biochemical | activation, % at 8 µM | hit rate 0.34% among 200,000; in the data active = activation above about 22%;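 note: 0% = vehicle and 100% = reference agonist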
TR-FRET SRC-2 ct = counter-screen for PPARgamma SRC-2 recruitment agonists: TR-FRET artefact | hits give high values | TR-FRET ratio at 8 µM | hit rate 0.4% among 200,000 | AID 1049
SRC3 TRFRET art = TR-FRET artefact, counter-screen to PPARgamma/SRC-3 agonist assay; hit rate 0.39% among 99,000; TR-FRET ratio at 8 µM; PPARgamma/SRC-3 format; hits give high values
PPARg SRC-1 ag = PPARgamma-driven SRC-1 recruitment agonism; P37231; PPARgamma-SRC-1 coactivator recruitment biochemical assay; activation, % at 8 µM; hit rate 0.41% among 200,000; AID 631; in the data active = activation above about 19%;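 note: 0% = DMSO and 100% = reference agonist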
SRC1 TRFRET art = flags TR-FRET format artefacts in PPARgamma SRC-1 recruitment agonist screen; TR-FRET ratio at 8 µM; hit rate 0.34% among 99,000; TR-FRET detection artefact counter-screen, emission ratio; hits give high values; AID 1051; in the data active = TR-FRET ratio above about 2300
PPARg SRC2 conf = confirmation of agonists of SRC-2 recruitment by human PPARgamma; biochemical SRC-2 recruitment by PPARgamma; shares compounds with PPARg SRC-3 ag; AID 1297; activation, % at 8 µM; hit rate 52% among 790; in the data active = activation above about 22%;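 note: 0% = vehicle alone and 100% = reference agonist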
PPARg SRC1 conf = confirmation of agonists of SRC-1 recruitment by human PPARgamma; shares compounds with PPARg SRC-3 ag; PPARgamma–SRC-1 coactivator recruitment biochemical assay; activation, % at 8 µM; hit rate 43% among 790; AID 1300; in the data active = activation above about 20%;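 note: 0% = vehicle wells and 100% = reference agonist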
PPARg SRC3 conf = confirmation of agonists of SRC-3 recruitment by human PPARgamma | shares compounds with PPARg SRC-3 ag | biochemical PPARgamma-SRC-3 coactivator recruitment, agonist mode | activation, % at 8 µM | hit rate 29% among 790; in the data active = activation above about 24%;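 note: 0% = vehicle wells and 100% = reference agonist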
The depositor's hits bear a star; . = not tested or not shown; ! = a repeat was not active. Cut-off read from the data, not from the text of the source, unless noted: active = TR-FRET ratio above about 2000; inactive = the rest.

SMILES	PPARg SRC-3 ag	PPARg SRC2 recr	TR-FRET SRC-2 ct	SRC3 TRFRET art	PPARg SRC-1 ag	SRC1 TRFRET art	PPARg SRC2 conf	PPARg SRC1 conf	PPARg SRC3 conf
CCO[C@H]1OC(C(=O)N2CCN(Cc3ccc4c(c3)OCO4)CC2)=C[C@@H](c2ccccc2)[C@@H]1CCCO	0	1	1574	1624	4	1658	.	.	.
CCOc1ccc(NC(=S)N2CCN(C/C=C/c3ccccc3)CC2)cc1	2	-9	1438	1400	2	1866	.	.	.
C#CCn1c(=NC(=O)c2ccc(Br)s2)sc2cc(NC(C)=O)ccc21	7	3	1669	1650	4	1868	.	.	.
COc1ccc(Br)cc1CNc1ccc(O)cc1	18	23*	1752	.	10	.	7	5	6
Cc1ccc(NC(=O)c2cc(N3C(=O)C=CC3=O)ccc2N2CCOCC2)cc1Cl	2	-6	1411	1468	-4	1735	.	.	.
CSc1ccccc1-c1nnc(-c2ccc(Cl)cc2Cl)o1	7	3	1526	.	2	.	.	.	.
Cc1nc2ccc3nc(NC(=O)c4ccco4)sc3c2s1	19	11	1749	.	23*	.	8	6	5
CCOC(=O)c1c(NC(=O)COc2ncnc3ccccc23)sc(C(C)=O)c1C	11	25*	1682	1991	13	2218	16	14	10
O=C(Oc1ccc(-n2cnnn2)cc1)c1ccccc1	5	-3	1332	1409	1	1570	.	.	.
CN(C)c1ccc(N/C=C/C(=O)c2ccccc2)cc1	21	13	1663	.	9	.	.	.	.
COc1ccccc1/C=C(/C(=O)OCC(=O)N(C)Cc1ccccc1)c1ccccc1	0	2	1436	1510	1	1694	.	.	.
Cc1cc(Br)c2nc3c(c(C(=O)O)c2c1)CCCCC3	50*	98*	4070*	4157*	53*	3214*	67*	43*	47*
COc1cc(C(=O)NCCC(C)C)ccc1OCc1ccc(Cl)cc1Cl	47*	14	1605	1559	48*	1879	18	45*	38*
CC1=NNC(=O)C1CCC(=O)N/N=C(\C)c1ccccc1 (stereo not given)	2	-1	1390	1476	0	1740	.	.	.
Cc1cc(=O)oc2c(C(=O)/C=C\c3cccs3)c(O)ccc12	-3	-1	1427	1335	2	1766	.	.	.
Cn1c(=O)cc(SCC(=O)NCC2CCCO2)c2ccccc21 (stereo not given)	78*	49*	2686*	.	45*	.	35*	23*	22
c1ccc(-c2nc(-c3cccs3)[nH]c2-c2ccccc2)cc1	24	18	1842	.	25*	.	23*	16	15
Cc1nc(SCc2nc3ccccc3[nH]2)c2oc3ccccc3c2n1	-10	3	1383	.	3	.	.	.	.
CC(Sc1ccc2ccccc2n1)C(=O)O (stereo not given)	37*	23*	2286*	.	30*!	.	26*	17	18
COc1cccc(CNC(=O)CSc2cc(=O)n(C)c3ccccc23)c1	21	23*	2371*	2024	42*	2682*	36*	25*	24*
C=CCn1c(-c2cc(Cl)ccc2OC)n[nH]c1=S	20	26*	1913	.	19*	.	30*	22*	21
O=C(NCCC1=CCCCC1)Nc1ccc2nsnc2c1	12	27*	1887	1916	28*	2164	16	13	10
Cc1cccc(S(=O)(=O)C(C#N)c2nc3ccccc3nc2N2CCCC2)c1 (stereo not given)	14	11	1588	.	19*	.	8	11	6
CCCCC#Cc1ccccc1CC(=O)Nc1ccccc1	-2	4	1474	1581	2	1573	.	.	.
CC(=O)c1cnc(-c2ccccc2Cl)s1	13	15	1855	1925	22*	2031	20	12	10
SMILES	PPARg SRC-3 ag	PPARg SRC2 recr	TR-FRET SRC-2 ct	SRC3 TRFRET art	PPARg SRC-1 ag	SRC1 TRFRET art	PPARg SRC2 conf	PPARg SRC1 conf	PPARg SRC3 conf
Cc1ccc(CN(CC(=O)N/N=C/c2ccco2)S(=O)(=O)c2ccc(C)cc2)cc1	3	9	1375	.	4	.	.	.	.
COc1cc(C(=O)NCc2nnc(SCC(=O)N3CCOCC3)o2)cc(OC)c1OC	6	6	1779	1901	1	1724	.	.	.
c1ccc(-c2nnsc2-c2nc3ccccc3[nH]2)cc1	13	17	1693	1662	21*	2080	40*	34*	22
Cc1cc(C)c(C#N)c(SCc2ccc(F)cc2)n1	3	6	1549	1600	5	1966	.	.	.
Cc1onc(-c2ccccc2Cl)c1C(=O)Nc1nnc(-c2ccc(F)cc2)s1	32*	22*	1917	.	17	.	17	10	11
O=C(N=Nc1c(O)n(Cc2ccccc2)c2ccccc12)c1ccc(O)cc1	5	9	1573	1586	-2	2013	.	.	.
CCOC(=O)N1CCC(NC(=O)CSc2cc(=O)n(CC)c3ccccc23)CC1	45*	48*	2762*	.	55*	.	38*	27*	25*
COc1ccc(Nc2cnn(-c3nc4ccccc4s3)c(=O)c2Cl)cc1	8	5	1746	1521	13	2001	.	.	.
Cc1ccc(C)n1-c1ccc(-c2nnc3n2CCCCC3)s1	12	11	1802	.	27*	.	23*	22*	14
COc1ccccc1OCC(=O)Nc1nnc(-c2ccco2)s1	35*	31*	2199*	.	28*	.	24*	21*	15
O=C(O)c1cc(-c2ccc(Cl)s2)nc2ccccc12	22	39*	2455*	2388*	37*	3037*	50*	35*	33*
CCOC(=O)CSc1nnc(NCC(=O)OC(C)C)c(=O)[nH]1	7	7	1728	.	7	.	.	.	.
O=C(Nc1ccc(Cl)cc1)Nc1ccc(S(=O)(=O)Nc2ncccn2)cc1	4	7	1569	1543	4	1792	.	.	.
CCn1c(=O)cc(SCC(=O)NCCN2CCN(Cc3ccccc3)CC2)c2ccccc21	70*	63*	3069*	.	49*	.	29*	16	18
Cn1c(=O)cc(SCC(=O)NCCN2CCN(c3ccccc3F)CC2)c2cc(Cl)ccc21	92*	107*	3707*	.	82*	.	59*	39*	42*
CC(C)CCNC(=O)CCCn1c(=O)[nH]c2ccc(Br)cc2c1=O	10	8	1635	.	1	.	.	.	.
